Results from ChEMBL document CHEMBL1961873, “Compounds: GSK PKIS; Assays: Nanosyn kinase panel” (2012).

Columns and labels:
[1] = molecular target: Tyrosine-protein kinase SYK (Homo sapiens) (UniProt P43405); details: at 1 µM
[2] = molecular target: T1, Tyrosine-protein kinase Tec (Homo sapiens) (UniProt P42680); details: at 0.1 µM
T1 sequence (whole entry): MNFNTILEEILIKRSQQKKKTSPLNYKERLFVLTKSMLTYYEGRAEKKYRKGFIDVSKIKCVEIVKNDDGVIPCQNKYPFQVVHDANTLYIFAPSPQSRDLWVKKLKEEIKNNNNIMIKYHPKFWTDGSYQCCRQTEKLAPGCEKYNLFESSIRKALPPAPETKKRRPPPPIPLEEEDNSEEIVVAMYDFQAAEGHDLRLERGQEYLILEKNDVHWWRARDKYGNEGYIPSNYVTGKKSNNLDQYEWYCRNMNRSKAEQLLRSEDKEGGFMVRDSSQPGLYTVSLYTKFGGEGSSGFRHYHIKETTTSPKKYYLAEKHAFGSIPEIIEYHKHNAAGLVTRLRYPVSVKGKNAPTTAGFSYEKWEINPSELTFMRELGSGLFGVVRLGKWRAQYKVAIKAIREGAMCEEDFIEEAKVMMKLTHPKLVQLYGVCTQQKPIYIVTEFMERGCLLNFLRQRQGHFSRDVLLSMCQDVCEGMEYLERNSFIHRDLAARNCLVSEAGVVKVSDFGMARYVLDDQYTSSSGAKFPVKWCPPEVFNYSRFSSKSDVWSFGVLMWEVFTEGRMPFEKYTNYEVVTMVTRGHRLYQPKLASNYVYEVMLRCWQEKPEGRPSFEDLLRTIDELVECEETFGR

[3] = molecular target: T1, Tyrosine-protein kinase Tec (Homo sapiens); details: at 1 µM
[4] = molecular target: Angiopoietin-1 receptor (Homo sapiens) (UniProt Q02763); details: at 0.1 µM
Sequence of Angiopoietin-1 receptor (Homo sapiens) (Q02763 whole entry): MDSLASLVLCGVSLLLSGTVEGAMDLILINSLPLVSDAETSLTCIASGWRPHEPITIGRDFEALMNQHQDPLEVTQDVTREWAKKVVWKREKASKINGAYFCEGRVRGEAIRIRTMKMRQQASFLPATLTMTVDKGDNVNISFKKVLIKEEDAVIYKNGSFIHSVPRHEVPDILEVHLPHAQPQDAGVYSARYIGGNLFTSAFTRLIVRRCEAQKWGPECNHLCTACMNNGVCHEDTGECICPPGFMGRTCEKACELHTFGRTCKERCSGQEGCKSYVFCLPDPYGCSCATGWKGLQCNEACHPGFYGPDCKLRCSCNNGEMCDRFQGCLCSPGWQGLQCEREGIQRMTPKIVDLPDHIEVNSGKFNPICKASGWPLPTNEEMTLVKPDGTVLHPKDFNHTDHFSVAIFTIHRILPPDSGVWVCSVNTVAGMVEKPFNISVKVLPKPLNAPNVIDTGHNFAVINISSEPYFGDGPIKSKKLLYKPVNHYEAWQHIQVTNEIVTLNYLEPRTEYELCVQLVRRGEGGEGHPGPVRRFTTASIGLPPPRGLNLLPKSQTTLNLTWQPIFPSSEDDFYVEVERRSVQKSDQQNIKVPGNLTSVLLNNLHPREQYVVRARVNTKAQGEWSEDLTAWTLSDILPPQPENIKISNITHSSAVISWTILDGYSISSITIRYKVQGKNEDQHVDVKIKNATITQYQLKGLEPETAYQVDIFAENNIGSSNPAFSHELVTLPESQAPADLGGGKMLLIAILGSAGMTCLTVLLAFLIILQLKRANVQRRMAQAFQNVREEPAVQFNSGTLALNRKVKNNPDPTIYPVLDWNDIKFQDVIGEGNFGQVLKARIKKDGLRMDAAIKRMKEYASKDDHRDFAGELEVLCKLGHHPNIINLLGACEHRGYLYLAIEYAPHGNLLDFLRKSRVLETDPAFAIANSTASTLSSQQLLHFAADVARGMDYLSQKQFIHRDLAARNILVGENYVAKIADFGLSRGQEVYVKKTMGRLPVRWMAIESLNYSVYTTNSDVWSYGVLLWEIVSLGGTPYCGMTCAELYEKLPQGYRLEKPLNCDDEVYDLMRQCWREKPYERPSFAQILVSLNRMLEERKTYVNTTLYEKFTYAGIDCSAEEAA

[5] = molecular target: Angiopoietin-1 receptor (Homo sapiens) (UniProt Q02763); details: at 1 µM
[6] = molecular target: T2, Non-receptor tyrosine-protein kinase TNK1 (Homo sapiens) (UniProt Q13470); details: at 0.1 µM
T2 sequence (whole entry): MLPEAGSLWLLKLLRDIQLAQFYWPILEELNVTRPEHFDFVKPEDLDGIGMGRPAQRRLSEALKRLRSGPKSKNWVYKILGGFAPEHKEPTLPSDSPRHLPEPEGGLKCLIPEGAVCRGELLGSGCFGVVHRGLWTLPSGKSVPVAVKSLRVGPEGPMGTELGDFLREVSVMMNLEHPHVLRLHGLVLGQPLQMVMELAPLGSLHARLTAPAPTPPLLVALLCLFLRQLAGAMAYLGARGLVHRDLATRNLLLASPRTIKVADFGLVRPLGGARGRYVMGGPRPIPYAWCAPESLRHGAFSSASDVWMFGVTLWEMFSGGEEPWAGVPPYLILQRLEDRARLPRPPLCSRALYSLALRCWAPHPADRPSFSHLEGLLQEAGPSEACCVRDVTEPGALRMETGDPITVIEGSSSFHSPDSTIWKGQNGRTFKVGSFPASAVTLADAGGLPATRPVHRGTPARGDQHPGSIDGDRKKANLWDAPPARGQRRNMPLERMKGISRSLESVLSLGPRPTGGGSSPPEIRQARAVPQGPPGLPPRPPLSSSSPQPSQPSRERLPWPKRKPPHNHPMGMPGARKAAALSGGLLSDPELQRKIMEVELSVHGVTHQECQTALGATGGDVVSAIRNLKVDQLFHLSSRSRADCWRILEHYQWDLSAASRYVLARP

[7] = molecular target: T2, Non-receptor tyrosine-protein kinase TNK1 (Homo sapiens); details: at 1 µM
[8] = molecular target: Activated CDC42 kinase 1 (Homo sapiens) (UniProt Q07912); details: at 0.1 µM
Sequence of Activated CDC42 kinase 1 (Homo sapiens) (Q07912 whole entry, looked up): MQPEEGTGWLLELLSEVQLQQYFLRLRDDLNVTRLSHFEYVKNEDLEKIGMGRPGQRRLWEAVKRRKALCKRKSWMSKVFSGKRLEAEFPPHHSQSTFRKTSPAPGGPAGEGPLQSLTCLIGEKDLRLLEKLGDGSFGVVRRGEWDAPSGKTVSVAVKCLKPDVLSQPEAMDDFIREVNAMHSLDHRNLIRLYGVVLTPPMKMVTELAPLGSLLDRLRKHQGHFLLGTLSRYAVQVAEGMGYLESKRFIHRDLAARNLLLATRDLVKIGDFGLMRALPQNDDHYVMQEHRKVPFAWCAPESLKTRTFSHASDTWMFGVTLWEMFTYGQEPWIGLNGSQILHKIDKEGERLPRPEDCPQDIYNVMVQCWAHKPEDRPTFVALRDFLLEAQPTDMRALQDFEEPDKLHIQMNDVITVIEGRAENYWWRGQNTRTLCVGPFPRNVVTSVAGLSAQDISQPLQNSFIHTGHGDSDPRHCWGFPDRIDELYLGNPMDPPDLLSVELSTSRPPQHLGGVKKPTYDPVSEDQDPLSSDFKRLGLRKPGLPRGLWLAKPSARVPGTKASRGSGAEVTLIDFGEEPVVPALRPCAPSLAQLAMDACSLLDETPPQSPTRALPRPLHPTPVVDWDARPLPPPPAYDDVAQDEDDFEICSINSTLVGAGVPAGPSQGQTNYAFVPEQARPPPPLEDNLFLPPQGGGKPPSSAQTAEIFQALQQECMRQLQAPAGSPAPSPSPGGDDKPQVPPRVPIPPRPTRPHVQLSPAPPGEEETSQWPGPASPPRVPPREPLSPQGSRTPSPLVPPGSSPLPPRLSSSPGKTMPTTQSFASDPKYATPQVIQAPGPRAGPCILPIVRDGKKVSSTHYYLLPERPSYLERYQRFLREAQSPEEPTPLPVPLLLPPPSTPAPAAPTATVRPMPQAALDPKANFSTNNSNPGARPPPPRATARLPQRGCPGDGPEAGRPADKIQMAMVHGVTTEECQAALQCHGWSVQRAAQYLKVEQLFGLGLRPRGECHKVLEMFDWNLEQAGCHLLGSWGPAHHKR

[9] = molecular target: Activated CDC42 kinase 1 (Homo sapiens) (UniProt Q07912); details: at 1 µM
[10] = molecular target: High affinity nerve growth factor receptor (Homo sapiens) (UniProt P04629); details: at 0.1 µM;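 also: each value is a mean of replicate percent inhibition readings against TRKA kinase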
Sequence of High affinity nerve growth factor receptor (Homo sapiens) (P04629 33-796 limits assumed): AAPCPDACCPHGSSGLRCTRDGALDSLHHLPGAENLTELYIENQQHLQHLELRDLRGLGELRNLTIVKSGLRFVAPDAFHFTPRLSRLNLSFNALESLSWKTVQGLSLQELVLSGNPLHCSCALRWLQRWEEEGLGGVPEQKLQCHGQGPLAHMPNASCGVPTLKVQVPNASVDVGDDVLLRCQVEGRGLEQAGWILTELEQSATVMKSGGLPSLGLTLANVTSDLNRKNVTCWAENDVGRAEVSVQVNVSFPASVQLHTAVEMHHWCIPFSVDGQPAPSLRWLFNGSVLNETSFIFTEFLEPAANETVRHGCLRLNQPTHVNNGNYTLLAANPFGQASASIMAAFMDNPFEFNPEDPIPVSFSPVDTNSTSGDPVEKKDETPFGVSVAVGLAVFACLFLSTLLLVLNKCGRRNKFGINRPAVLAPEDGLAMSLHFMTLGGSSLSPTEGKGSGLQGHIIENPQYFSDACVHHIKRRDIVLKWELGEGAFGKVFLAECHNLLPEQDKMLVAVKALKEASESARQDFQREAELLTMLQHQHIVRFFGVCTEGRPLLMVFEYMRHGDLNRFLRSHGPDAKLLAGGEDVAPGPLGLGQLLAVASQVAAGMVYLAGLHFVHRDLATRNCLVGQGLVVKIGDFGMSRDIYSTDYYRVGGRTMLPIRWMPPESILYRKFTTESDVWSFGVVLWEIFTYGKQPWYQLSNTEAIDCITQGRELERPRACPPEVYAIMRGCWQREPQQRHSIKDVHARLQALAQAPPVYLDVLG

SMILES | inhibition [1] [%] | inhibition [2] [%] | inhibition [3] [%] | inhibition [4] [%] | inhibition [5] [%] | inhibition [6] [%] | inhibition [7] [%] | inhibition [8] [%] | inhibition [9] [%] | inhibition [10] [%]
NS(=O)(=O)c1ccc(N/N=C2\C(=O)Nc3ccc(Cl)cc32)cc1 | -3.16 | 4.2 | 6.14 | 0.79 | 3.42 | 3.04 | 20.5 | 0.4 | 3.7 | 3.01
CCn1c(-c2nonc2N)nc2ccc(F)cc21 | -1.93 | 6.29 | 3.97 | 2.7 | 1.79 | 7.71 | 9.97 | 1.53 | 3.08 | 2.92
O=C(Nc1ccc(Oc2ccc3[nH]c(NC(=O)c4ccco4)nc3c2)cc1)Nc1cc(C(F)(F)F)ccc1F | -2.67 | -1.71 | 0.35 | 49.4 | 82.4 | 9.16 | 58.6 | 0.17 | 0.5 | 30.2
Cc1ccc2c(-c3ccnc(Nc4ccc5c(c4)OCCO5)n3)c(-c3ccc(C(F)(F)F)cc3)nn2n1 | -4.13 | -0.12 | 3.34 | -0.68 | 6.26 | -0.74 | 2.22 | -0.07 | 0.6 | -1.98
CN1CCN(C(=O)c2ccc(NC(=O)Nc3ccc(N(C)c4ccnc(Nc5ccc(CS(C)(=O)=O)cc5)n4)cc3)cc2)CC1 | -2.49 | 10.1 | 37.1 | 33.2 | 67.1 | 46.2 | – | 8.52 | 61 | 7.78
Cc1ccc(Nc2ccnc(Nc3cccc(C(N)=O)c3)n2)cc1O | 14.2 | 18 | 57.1 | 4.56 | 39.7 | 8.82 | 52.1 | 3.73 | 28.8 | 4.38
C[C@@H](Oc1cc(-n2cnc3ccc(OCC4CCN(C)CC4)cc32)sc1C(N)=O)c1ccccc1C(F)(F)F | 0.25 | -1.52 | -0.1 | 5.78 | 32.4 | 3.21 | 30.3 | 5.42 | 46.1 | -0.37
c1ccc(Cc2nc3ccc(Nc4ncnc5ccccc45)cc3[nH]2)cc1 | -0.79 | 4.4 | 8.08 | 2.5 | 5.58 | 1.92 | 11.4 | 1.45 | 3.26 | 2.77
Cc1ccc(O)cc1Nc1ccnc2ccc(S(C)(=O)=O)cc12 | -3.99 | 77.9 | 82.7 | 27.1 | 70.5 | 4.13 | 13.7 | 9.97 | 54.8 | 2.69
NS(=O)(=O)c1ccc(-c2cc3ccncc3cc2OCc2ccccc2)cc1 | 0.64 | 2.94 | 4.44 | 1.38 | 3.06 | 3.48 | 16 | 0.6 | 2.21 | 4.15
COc1cc(Nc2nccc(-c3cnn4ncccc34)n2)cc(OC)c1 | 61.2 | 9.2 | 42.9 | 7.05 | 39.6 | 26.8 | 64.4 | 3.06 | 35.6 | 0.98
Cc1ccc(C(=O)NC2CC2)cc1-c1ccc2[nH]ncc2c1 | -0.05 | -3.67 | -3.15 | 0.34 | 3.3 | -1.01 | 4.02 | -0.76 | 2.48 | 1.88
Nc1nccc(-c2c(-c3ccc(F)cc3)ncn2CCCN2CCOCC2)n1 | -0.03 | 3.86 | 3.98 | 8.3 | 8.42 | 1.92 | 5.56 | 0.21 | 1.33 | -0.29
Nc1ccc(C#Cc2cncnc2Nc2ccc(OCc3cccc(F)c3)c(Cl)c2)cc1 | -2.35 | -0.48 | 3.77 | 1.84 | 3.47 | -0.01 | – | 1.62 | 1.81 | 4.31
CS(=O)(=O)CCNCc1nc(-c2ccc3ncnc(Nc4ccc(OCc5cccc(C(F)(F)F)c5)cc4)c3c2)cs1 | 2.72 | 4.74 | 5.07 | 5.84 | 6.51 | 0.85 | 2.82 | 0.72 | 3.3 | 0.13
Nc1nccc(-c2c(-c3ccc(F)cc3)nn3cc(C(F)(F)F)ccc23)n1 | -1.5 | 0.64 | 4.1 | 1.2 | 3.87 | 2.37 | -0.22 | -0.73 | 0.6 | -2.97
COc1cccc(-n2nc(C)c3c(N/N=C(\C)c4ccncc4)ncnc32)c1 | 2.38 | 1.82 | 3.53 | 0.73 | 2.25 | -1.41 | 0.13 | -0.22 | 0.84 | 0.99

SMILES | inhibition [1] [%] | inhibition [2] [%] | inhibition [3] [%] | inhibition [4] [%] | inhibition [5] [%] | inhibition [6] [%] | inhibition [7] [%] | inhibition [8] [%] | inhibition [9] [%] | inhibition [10] [%]
COc1cc2ncn(-c3cc(OCc4ccccc4S(C)(=O)=O)c(C#N)s3)c2cc1OC | -2.95 | 7.94 | 35.5 | 5.63 | 14.6 | 38.6 | 77.9 | 6.02 | 38 | 5.48
FC(F)(F)c1ccc(-c2nn3ncccc3c2-c2ccnc(Nc3ccc4c(c3)OCCO4)n2)cc1 | 0.25 | 3.97 | 5.21 | 9.11 | 33.8 | 6.18 | 22.2 | 6.74 | 8.14 | -1.21
COC(=O)c1cncc(/C=C/c2c(C)cc(O)cc2C)c1 | -1.42 | 6.12 | 20.5 | 1 | 1.3 | 4.05 | 20 | 1.2 | 5.39 | 2.21
CCS(=O)(=O)c1ccc(OC)c(Nc2ncc(-c3cccc(OC)c3)o2)c1 | -2.39 | 8.3 | 35.5 | 3.35 | 16.1 | 49 | 90.6 | 2.52 | 15.3 | 7.51
CN(c1ccc(NC(=O)Nc2ccc(OC(F)(F)F)cc2)cc1)c1ccnc(Nc2cccc(S(N)(=O)=O)c2)n1 | – | 0.44 | 7.04 | 36 | 79.2 | 21.4 | 82.2 | 0.67 | 4.69 | 30
CC(C)c1ccc2c(c1)NC(=O)/C2=N/Nc1ccc(S(N)(=O)=O)cc1 | 1.53 | 1.22 | 3.98 | 1.55 | 3.02 | 2.2 | 9.9 | 0.13 | 4.69 | 3.96
COc1cccc(-n2ncc3c(N/N=C/c4ccc(C)cc4)ncnc32)c1 | 0.76 | 6.46 | 5.78 | 4.38 | 5.1 | 4.86 | 9.73 | 0.47 | 5.39 | 9.62
CCOc1nccc2c1nc(-c1nonc1N)n2CC | 1.57 | 3.96 | 5.87 | 2.25 | 8.59 | 2.63 | 20.1 | 3.04 | 7.54 | -1.22
N#Cc1c(NC(=O)c2ccccc2F)sc2c1CCCC2 | 0.42 | -1.7 | 0.35 | -1.22 | 3.44 | -2.62 | -0.58 | -0.05 | 3 | -0.84
CN(C)CCCn1c(-c2nonc2N)nc2cnccc21 | 0.37 | 4 | 4.06 | 0.92 | 1.59 | 1.08 | -3.93 | 0.54 | 0.77 | 1.3
COC(=O)Nc1nc2cc(Oc3ccc(NC(=O)Nc4cccc(Br)c4)cc3)ccc2[nH]1 | 0.53 | 4.37 | 3.43 | 31.3 | 54 | 3.04 | 8.8 | 0.29 | 0.1 | 28.4
NS(=O)(=O)c1cccc(Nc2cc(-c3ccc(F)cc3)n[nH]2)c1 | -1 | 3.27 | 6.08 | 0.52 | 4.79 | 2.68 | 16.2 | 0.5 | 2.57 | 2.83
[O-][S+]1CCN(Cc2ccc(-c3ccc4ncnc(Nc5ccc(OCc6ccccc6)c(Cl)c5)c4c3)o2)CC1 | 0 | -0.94 | 1.06 | 0.37 | 1.08 | -0.33 | 9.61 | 0.09 | -0.42 | 1.88
NC(=O)c1cccc(Nc2nccc(Nc3cccc(F)c3)n2)c1 | -2.49 | 6.51 | 34.3 | 1.74 | 10.1 | 6.18 | 44.3 | 2.29 | 22.2 | 1.89
CCS(=O)(=O)c1ccc(OC)c(Nc2nccc(N(C)c3ccc4c(C)n[nH]c4c3)n2)c1 | -6.17 | 4.3 | 27 | 6.69 | 46.3 | 40 | 82.5 | 2.32 | 22.8 | 2.86
CCn1c(-c2nonc2N)nc2c(C#CC(C)(C)O)nc(OCCNC)cc21 | 0.91 | 5.49 | 3.22 | 2.67 | 6.8 | 0.64 | 3.22 | 0.83 | 1.43 | 3.54
Cc1cc(O)cc(C)c1/C=C/c1cncc(C(=O)N(C)C)c1 | 2.96 | 3.84 | 5.03 | 5.65 | 10.7 | – | 1.79 | 1.45 | 2.24 | 2.88
